Hits are enriched below; roughly 3.8% of the tested compounds scored in any of these assays.
HT1080-NT tox: kills 2HG-producing HT-1080-NT fibrosarcoma cells. HT-1080-NT fibrosarcoma viability, CellTiter-Glo ATP luminescence, 48 h. Potency, µM (top dose mostly 46.1 µM), for the others: at the highest dose activity, negative = less viability, hits mostly cytotoxic. actives 1.6% (n = 360,000);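 note: NT is the 2HG producing partner of a matched IDH1 knockdown line; 0% = DMSO-treated cells and -100% = media-only wells without cells; nearly all actives have a fitted effect of over 55% in size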
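Fibrosarcoma NT cells, 750 per well in 5% FBS RPMI, were exposed to compound for 48 hours. Viability: CellTiter-Glo luminescence.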
TGFb inhibitor: blocks TGF-b signaling; HepG2 CAGA-GFP TGF-b/SMAD3 reporter, GFP fluorescence, 18 h; TGF-beta stimulated, 500 pg/mL final; Potency, µM (series often up to 46.1 µM), for inactives: at the highest dose activity, negative = inhibition, hits mostly inhibitors; actives 1.2% (n = 410,000); AID 588855; note: % is set by controls: 0 for no effect and ±100 for the full control effect; nearly all actives have a fitted effect of over 65% in size
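Using HEPG2 CAGA-GFP reporter cells at 1000 cells/well, we pinned test compounds, stimulated with recombinant TGF-beta (500 pg/mL final) and measured total well GFP after 18 h.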
ATXN2 expr inh: reduces ATXN2 reporter expression in HEK-293 cells. HEK-293 ATXN2-luciferase reporter, luminescence, 24 h. Potency, µM (series often up to 57 µM), without a hit: top-dose activity change, negative = inhibition, most hits filed as inhibitors. actives 0.72% (n = 360,000); note: % is set by controls: 0 for no effect and ±100 for the full control effect; nearly all actives have a fitted effect of over 55% in size
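qHTS (up to 57 uM final) was run with 24 h compound exposure of reporter cells at 37 °C. Each well was multiplexed: SteadyGlo luminescence measured ATXN2-luciferase expression after a fluorogenic Gly-Phe-AFC viability readout (25 uM final).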
HT1080 IDH1KD tx: HT-1080 IDH1 knockdown cell toxicity (counter line); actives 2% (n = 360,000); AID 686971; HT-1080 IDH1 knockdown viability, ATP luminescence, 48 h; Potency, µM (top dose mostly 46.1 µM), without a hit: top-dose activity, negative = toxicity, hits mostly cytotoxic;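 note: 0% = DMSO wells and -100% = cell-free medium wells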
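After a 2 h attachment period, IDH1KD HT-1080 cells took pin-transferred compound for 48 h at 37 °C; ATP-based luminescence after 10 min room-temperature reagent incubation reported viability.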
HepG2 viability: kills HepG2 cells in TGF-b inhibitor counter-screen. HepG2 CAGA-GFP viability, ATP luminescence, 18 h. Potency, µM (highest dose often 46.1 µM), without a hit: at the highest dose activity change, negative = cytotoxicity, usual class: cytotoxic. actives 0.76% (n = 410,000). AID 588856
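HepG2 CAGA-GFP cells (1000/well, DMEM with 1% FBS) received compound, then TGF-beta at 500 pg/mL final, and were incubated 18 hours at 37 degrees C. Viability was read by CellTiter-Glo luminescence. Media-only wells were set as complete cell-killing and DMSO as no toxicity.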
S2 tox: viability counter-screen for ATXN expression inhibitors. S2 cells (HEK-293 line with an ATXN2-luciferase reporter) viability, CellTiter-Fluor protease fluorescence, 24 h. Potency, µM (highest dose often 56.7 µM), usual class: cytotoxic. actives 0.49% (n = 400,000). AID 651635; note: nearly all actives have a fitted effect of over 40% in size
An asterisk follows results filed as active; i = inactive; ? = inconclusive; · = no result given; [ ] = dose if it differs, or a comment. Calls come from the whole dose curve; as a rule, active = well fitted curve in the direction sought with a large enough effect; inconclusive = small, poorly fitted or top-dose-only effect, or another doubt; inactive = no such curve, though single readings can be large; an effect the other way counts as inactive or inconclusive. Potency is the fitted concentration of half-maximal effect.

SMILES	HT1080-NT tox	TGFb inhibitor	ATXN2 expr inh	HT1080 IDH1KD tx	HepG2 viability	S2 tox
COc1ccc(Cl)cc1NC(=O)CCS(=O)(=O)c1nc(-c2cccs2)cc(C(F)(F)F)n1	·	?	·	·	-101.4%	·
COc1ccccc1CNC(=O)c1cc(S(=O)(=O)N2CCCCCC2)cn1C	·	0.0%	-6.7%	·	-21.9%	i
CCCCCCn1c(/C=C/c2ccccc2)nc2ccccc21	·	15.8µM*	·	·	-66.3%	·
Oc1ccc(Cl)cc1C1C=C(c2ccc3c(c2)OCO3)NC(c2cc(Br)ccc2F)N1 (stereo not drawn)	·	7.94µM*	·	·	14.1µM*	·
COc1ccc(CN2CCOc3ccc(C(O)c4cccnc4)cc3C2)c(OC)c1OC (stereo not drawn)	·	·	·	·	·	i
Cc1cccc2sc(N(CCCN(C)C)C(=O)CCc3ccccc3)nc12	-28.0%	12.6µM*	?	0.2%	-109.8%	i
COCCCn1c(=O)c2sccc2n(Cc2ccc(C)cc2)c1=O	1.8%	0.8%	-33.3%	-2.2%	12.6µM*	i
CC1(C(=O)NCc2ccc(F)c(F)c2)Cc2c(-c3cccc(C(N)=O)c3)ccnc2O1 (stereo not drawn)	25.9µM*	6.5%	-1.7%	10.3µM*	-18.5%	?
Cc1ccc(OCCCCN2CCC(C)CC2)c(Br)c1	-8.0%	0.5%	-20.9%	-16.4%	-7.9%	i
CN1CCN(c2ncc(-c3cc(Cl)cc(Cl)c3Cl)c(N)n2)CC1	·	·	5.0%	·	·	·
N#CNC(=Nc1cccc(F)c1)SCc1cccc(F)c1	0.4%	10µM*	-5.6%	-6.6%	-40.1%	i
O=C(c1ccco1)N1CCN(CCCCOc2cccc3ccccc23)CC1	-6.9%	?	?	-9.8%	7.94µM*	?
Cc1ccc(-c2nnc(Nc3ccc(O)cc3)c3ccccc23)cc1S(=O)(=O)N1CCCCC1	·	2µM*	·	·	24.1%	·
CCCN1CCC(=O)N(C(CSc2ccc(Br)cc2)c2ccccc2)CC1 (stereo not drawn)	·	-8.8%	·	·	1.0%	·
CCOC(=O)c1c(C)oc2c1cc(O)c1ccccc12	-5.1%	-1.7%	81.0%	-7.1%	-5.8%	i
Cc1ccc(NS(=O)(=O)c2ccc(-c3cnc(C4CC4)o3)cc2)cc1	?	?	·	?	-14.3%	?
Fc1cccc(Cc2c(-c3ccco3)nc3ccc(Br)cn23)c1	?	?	-24.7%	16.4µM*	-97.2%	·
NNC(=O)c1[nH]c2ccc(Br)cc2c1-c1ccccc1	9.2µM*	?	-34.4%	14.6µM*	-26.7%	?
COc1cc(-c2noc(C)c2C#Cc2ccccn2)cc(OC)c1OC	1.64µM*	?	-16.2%	2.06µM*	2.8%	?
CC(C)(C)C1CCc2c(sc(NC(=O)c3ccccc3F)c2C(=O)NCc2ccco2)C1 (stereo not drawn)	·	22.0%	3.4%	·	-3.5%	i
N[C@H](C(=O)O)[C@@H](O)c1ccc(O)c(O)c1	·	·	1.2%	·	·	i
COc1cccc(Oc2nc3c(c(=O)n(Cc4ccccc4Cl)c(=O)n3C)n2C)c1	·	-14.3%	13.6%	·	3.7%	i
CC(C)(C)NCC(O)COc1ccccc1OCC1CCCO1 (stereo not drawn)	·	·	13.1%	·	·	i
CCCCNC(=NCc1cccc(C(F)(F)F)c1)Nc1ccccc1	?	0.0%	?	23.1µM*	-186.5%	i
CSc1ccc(CN2CCOc3ccc(CN4CCCCC4CO)cc3C2)cc1 (stereo not drawn)	·	·	·	·	·	i
SMILES	HT1080-NT tox	TGFb inhibitor	ATXN2 expr inh	HT1080 IDH1KD tx	HepG2 viability	S2 tox
Cc1nnc(NCc2n[nH]c(=O)c3ccccc23)c2ccccc12	15.8µM*	?	?	11.2µM*	-78.4%	?
CCOC(=O)c1cnc2ccc(OC)cc2c1Nc1ccc(N2CCN(C)CC2)cc1	?	?	?	23.1µM*	-19.7%	i
CCC(C(=O)Nc1ccc(C(=O)OC)cc1)n1nc(-c2ccc(C)cc2)c2c(c1=O)CCCC2 (stereo not drawn)	·	?	-24.7%	·	-24.5%	i
CCCN1CCCc2cc(CN(CCCN3CCOCC3)C(=O)Nc3ccc(Cl)c(Cl)c3)ccc21	·	?	0.0%	·	-37.4%	10µM*
CC1(C)S[C@H]2[C@H](NC(=O)[C@@H](N)c3ccc(O)cc3)C(=O)N2[C@@H]1C(=O)O	·	·	4.2%	·	·	·
Cc1nc(-c2ccc(NC(=O)c3ccco3)cc2)cs1	?	-13.3%	3.98µM*	?	-62.7%	i
CCOc1cc(CNCCO)cc(Br)c1OCc1ccccc1Cl	?	?	-34.5%	23.1µM*	-106.3%	i
O=C(OCCN1C(=O)c2cccc3c(N4CCOCC4)ccc(c23)C1=O)c1ccccc1Cl	-22.8%	69.6%	?	?	-12.0%	·
O=C(NCCCN1CCN(c2ccccc2F)CC1)c1ccc2nc(CCc3ccccc3)oc2c1	·	?	·	·	11.2µM*	·
O=C(CCc1ccccc1)N(Cc1cccnc1)c1nc2c(F)cc(F)cc2s1	·	0.0%	·	·	-25.0%	·
CC(=O)N(c1onc(C)c1C)S(=O)(=O)c1ccc(N)cc1	·	·	-3.4%	·	·	i
O=S(=O)(C/C(=C/CO)S(=O)(=O)c1ccccc1)c1ccccc1	7.08µM*	?	?	2µM*	15.8µM*	20µM*
CCN(CC)S(=O)(=O)c1cc(C(=O)Nc2ccccc2[N+](=O)[O-])ccc1Cl	-24.4%	15.8µM*	1.5%	?	-33.0%	i
Cc1cc(C(F)(F)F)c(C#N)c(SCC(=O)Nc2nc3ccccc3s2)n1	?	183.1%	23.5%	18.4µM*	-45.9%	i
COc1ccc2occ(CC(=O)Nc3ccc(S(=O)(=O)Nc4nc(C)cc(C)n4)cc3)c2c1	·	?	5.2%	·	1.5%	i
OC(CNCCc1ccc(C(F)(F)F)cc1)COC(c1ccccc1)c1ccccc1 (stereo not drawn)	?	?	28.2µM*	?	-95.7%	?
COc1cc(NC(=O)Nc2nc(C(N)CCc3ccccc3)cs2)cc(OC)c1OC (stereo not drawn)	18.4µM*	?	?	?	-89.3%	?
O=C(Nc1ccc2c(c1)CCCN2C(=O)c1cccs1)c1ccc(F)c(F)c1	·	?	?	·	-18.7%	25.1µM*
C[C@@H]1C(=O)O[C@H]2CC34[C@H]5C[C@@H](C(C)(C)C)C36[C@H](OC(=O)[C@@H]6O)O[C@@]4(C(=O)O5)[C@]21O (stereo partly drawn)	·	·	0.3%	·	·	·
N#Cc1nc(Nc2cc(F)cc(F)c2)c2ncn(CC(F)F)c2n1	·	-7.5%	-16.5%	·	-28.3%	?
